Compound activity (PubChem BioAssay)
FLuc modulator: inhibits or activates purified firefly luciferase, miR-21 counter-screen; purified FLuc, Km substrates, luminescence inhibition; Potency, µM (highest dose often 57.5 µM), hits mostly inhibitors; 6.9% of 360,000 active; note: nearly all actives have a fitted effect of over 55% in size
Target sequence (P08659 whole entry, looked up): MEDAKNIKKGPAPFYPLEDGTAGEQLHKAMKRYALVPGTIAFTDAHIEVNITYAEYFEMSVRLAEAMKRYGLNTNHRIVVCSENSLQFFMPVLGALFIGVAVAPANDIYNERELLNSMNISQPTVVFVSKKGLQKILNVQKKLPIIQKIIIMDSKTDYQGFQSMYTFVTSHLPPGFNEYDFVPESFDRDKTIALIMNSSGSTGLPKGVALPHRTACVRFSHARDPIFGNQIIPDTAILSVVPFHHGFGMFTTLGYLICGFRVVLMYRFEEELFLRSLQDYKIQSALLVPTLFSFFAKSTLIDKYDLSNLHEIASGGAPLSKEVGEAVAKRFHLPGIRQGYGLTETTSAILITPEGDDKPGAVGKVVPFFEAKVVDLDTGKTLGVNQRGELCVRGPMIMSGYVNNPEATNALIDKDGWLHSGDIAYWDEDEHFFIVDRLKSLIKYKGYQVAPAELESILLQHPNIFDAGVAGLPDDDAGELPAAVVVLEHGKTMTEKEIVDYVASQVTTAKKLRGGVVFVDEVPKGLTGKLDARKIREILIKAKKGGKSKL
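Biochemical qHTS of compounds, final roughly 60 µM downward over six points, against 10 nM purified firefly luciferase using Km concentrations of substrates (10 uM D-luciferin, 10 uM ATP) in Tris acetate pH 7.5 buffer; luminescence output.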
p53 reactivation: mutant p53 re-activation in reporter cells; H1299 p53-A138V BP100-luciferase reporter, luminescence, 24 h; Potency, µM (doses to about 92.2 µM), hits mostly activators; 0.063% of 320,000 active; note: nearly all actives have a fitted effect of over 45% in size
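H1299 (p53-null), stable ts p53-A138V + BP100-Luc; 1000 cells/well, Opti-MEM/10% FBS; cpd 4 pt, 1:5; 24 h, 37 deg C, 5% CO2; detection reagent 10 min RT; luminescence.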
Rab9 prom act: activators of Rab9 promoter; Huh7 Rab9 promoter-luciferase reporter, luminescence, 24 h; Potency, µM (titrated, usually from 9.22 µM), actives largely listed as activators; 2.8% of 320,000 active; note: nearly all actives have a fitted effect of over 60% in size
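Luminescence from Amplite-detected luciferase (10 minutes, ambient) reports Rab9 promoter activation. Before that, stable Rab9-luciferase Huh7 cells (1500/well, reduced-serum OP-MEM I plus 10% FBS) were exposed to compound for 24 hours at 37C.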
SMN2 splice up: enhancers of SMN2 splice variant expression. HEK293 SMN2-luciferase splicing reporter, luminescence, 30-36 h. Potency, µM (series often up to 46.1 µM), actives largely listed as activators. 2.8% of 210,000 active. AID 1458; note: nearly all actives have a fitted effect of over 55% in size
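HEK293 cells carry an SMN2 […]–luciferase reporter in which exon 7 inclusion puts luciferase in frame. Cells were plated 10-12 h before compound addition, then incubated 30-36 h at 37C. ONE-Glo luminescence was read; sodium butyrate at 4.5 mM final served as control.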
ELG1 genotox: induces genotoxicity in HEK293T cells with luciferase-tagged ELG1; Potency, µM (top dose mostly 46 µM), usual class: activators; HEK293T ELG1-luciferase reporter, luminescence, 16 h; 1.3% of 330,000 active; AID 504466; note: nearly all actives have a fitted effect of over 60% in size
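16 hr compound incubation (37 °C, 5% CO2) of HEK293T cells carrying luciferase-tagged ELG1; luciferase then measured by ONE-Glo luminescence after 30 min at RT.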
NPC1 promoter act: activates the NPC1 promoter; Huh7 NPC1 promoter luciferase reporter, 24 h; Potency, µM (doses to about 9.22 µM), actives largely listed as activators; 2.4% of 320,000 active; note: nearly all actives have a fitted effect of over 60% in size
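In 1536-well qHTS, Huh7 cells harboring an NPC1 promoter–luciferase construct received compound for 24 h; activation was quantified by luminescence following luciferase reagent addition.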
Of the large screens only hits and unclear results are named; the others gave an inactive call. Most compounds without a hit are left out; they make up all but 7.4% or so of the library. Calls come from the whole dose curve; as a rule, active = well fitted curve in the direction sought with a large enough effect; inconclusive = small, poorly fitted or top-dose-only effect, or another doubt; inactive = no such curve, though single readings can be large; an effect the other way counts as inactive or inconclusive.

Cc1ccc(OCCOc2cccc(Br)c2)c([N+](=O)[O-])n1	FLuc modulator inconclusive, p53 reactivation inconclusive, Rab9 prom act inconclusive, SMN2 splice up 17.8µM, ELG1 genotox inconclusive, NPC1 promoter act inconclusive
CCOCCOC(=O)COc1ccc2c(=O)c(Oc3ccc(OC)cc3)coc2c1	none (no result: SMN2 splice up)
O=C(Nc1cccc(Cl)c1Cl)c1cc(S(=O)(=O)N2CCC3(CC2)OCCO3)ccc1F	none (no result: p53 reactivation, Rab9 prom act, SMN2 splice up, ELG1 genotox, NPC1 promoter act)
Cc1ccnc(NC(=O)CNC(=O)c2ccc(Br)o2)c1	FLuc modulator inconclusive, ELG1 genotox 16µM (no result: SMN2 splice up)
O=Nc1ccc(NOC(=O)c2ccccc2Br)cc1	FLuc modulator 0.24µM, p53 reactivation inconclusive
CC(=O)O[C@H]1C[C@@]2(C)[C@H](C[C@@H](O)[C@H]3[C@@]4(C)CC[C@@H](O)[C@@H](C)[C@H]4CC[C@@]32C)C1=C(CCC=C(C)C)C(=O)O	none (no result: FLuc modulator, p53 reactivation, Rab9 prom act, ELG1 genotox, NPC1 promoter act)
CCc1cccc(C)c1NC(=O)CN1C(=O)NC(C)(CCC(C)C)C1=O (centres undefined)	none (no result: FLuc modulator, Rab9 prom act, SMN2 splice up, NPC1 promoter act)
Cc1c(/C=N/NC(=O)c2cc(=O)[nH]c(=O)[nH]2)c2ccccn2c1C(=O)c1ccccc1	FLuc modulator 23.9µM
Cc1ccc(OCc2ccc(-c3ccccc3)cc2)c([N+](=O)[O-])n1	FLuc modulator inconclusive (no result: SMN2 splice up)
COCC(=O)N1CCC[C@@]2(CCN(C(=O)Nc3ccccc3)C2)C1	none (no result: FLuc modulator, p53 reactivation, Rab9 prom act, ELG1 genotox, NPC1 promoter act)
O=C(/C=C/c1c(F)cccc1Cl)c1ccc(O)cc1	FLuc modulator 11µM, p53 reactivation inconclusive (no result: SMN2 splice up)
CNC(=O)COc1ncnc2sccc12	none
O=C(Nc1ccccc1N1CCCC1)c1ccc(N2CCCC2=O)cc1	none (no result: SMN2 splice up)
O=C(COc1ccccc1)Nc1ccc(Cl)cn1	FLuc modulator 19µM, Rab9 prom act inconclusive, ELG1 genotox inconclusive (no result: SMN2 splice up)
CC(=O)Nc1cccc(OCC(=O)Nc2sccc2C(N)=O)c1	FLuc modulator 8.49µM, Rab9 prom act 1.12µM, ELG1 genotox inconclusive, NPC1 promoter act 2.51µM (no result: SMN2 splice up)
CCCCN1CC(c2nc3ccccc3n2CCCCOc2ccccc2C)CC1=O (centres undefined)	none (no result: p53 reactivation, Rab9 prom act, SMN2 splice up, ELG1 genotox, NPC1 promoter act)
Cc1c(/C=N/NC(=O)c2cccnc2)c2ccccn2c1C(=O)c1ccc(F)cc1	FLuc modulator 15.1µM
O=C(/C=C/c1ccccc1Cl)c1cccnc1	FLuc modulator 17µM
CC1(C)Cc2c(sc3nc4n(-c5ccccc5)cnn4c(=O)c23)CO1	none (no result: SMN2 splice up)
Cc1cccc(Nc2nc3c(S(=O)(=O)c4ccc(Br)cc4)nnn3c3ccsc23)c1C	none (no result: p53 reactivation, Rab9 prom act, SMN2 splice up, ELG1 genotox, NPC1 promoter act)
O=C(NCCc1ccccc1)C(=O)NCC(c1cccnc1)N1CCN(c2ccccc2)CC1 (centres undefined)	none (no result: p53 reactivation, Rab9 prom act, SMN2 splice up, ELG1 genotox, NPC1 promoter act)
CC(=O)c1ccc(NC(=O)CC2Oc3ccc(C)cc3NC2=O)cc1 (centres undefined)	none (no result: p53 reactivation, Rab9 prom act, ELG1 genotox, NPC1 promoter act)
O=C(Cc1cccs1)Nc1nc2c(s1)CCCC2	FLuc modulator 17µM, p53 reactivation inconclusive, Rab9 prom act 2.8µM, SMN2 splice up 13µM, ELG1 genotox inconclusive, NPC1 promoter act inconclusive
COc1cc(/C=N/NS(=O)(=O)c2ccc(C)cc2)ccc1OCc1cccc(C(=O)O)c1	FLuc modulator 0.43µM, Rab9 prom act 0.89µM, SMN2 splice up 3.5µM, NPC1 promoter act 2µM
Fc1cccc(Cc2noc(CN3CCCCC3c3ccccn3)n2)c1 (centres undefined)	FLuc modulator 24µM, Rab9 prom act inconclusive, ELG1 genotox inconclusive, NPC1 promoter act inconclusive (no result: SMN2 splice up)
O=C(Nc1nc2c(s1)CCCC2)c1cc(-c2ccccc2)nc2ccccc12	FLuc modulator inconclusive
Fc1ccc(C2=NNC(=NCc3ccccc3)SC2)cc1F	FLuc modulator inconclusive, Rab9 prom act inconclusive, SMN2 splice up inconclusive, NPC1 promoter act inconclusive
Cc1oc(S(=O)(=O)N2CCCC2)cc1C(=O)Nc1ccccc1	none (no result: SMN2 splice up)
COc1ccc(-c2csc(Nc3ncccc3C)n2)cc1OC	p53 reactivation inconclusive, Rab9 prom act inconclusive, SMN2 splice up inconclusive, NPC1 promoter act inconclusive
CC(=O)c1ccc(NS(=O)(=O)c2cccc(S(=O)(=O)c3ccc(Cl)cc3)c2)cc1	FLuc modulator inconclusive (no result: p53 reactivation, Rab9 prom act, ELG1 genotox, NPC1 promoter act)
CCOC(=O)c1ccc(NC(=O)CSc2nc(-c3cccs3)cc(C(F)(F)F)c2C#N)cc1	none (no result: p53 reactivation, Rab9 prom act, ELG1 genotox, NPC1 promoter act)
